FadD28 binding: blocks FadD28 binding to the bisubstrate probe; fluorescence polarization; inhibition, % at 12.5 µM; 0.22% of 360,000 active; in the data active = inhibition above about 8.5%, passing the limit was not always enough
Rv3671c protease: inhibits the M. tuberculosis serine protease Rv3671c; inhibition, % at 5.96 µM; AID 2606; 0.048% of 320,000 active; in the data active = inhibition above about 38%;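 also: extracellular domain of Rv3671c used as enzyme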
GDH-TPI counter: GDH-TPI coupled enzyme inhibition counter-screen | GDH-TPI coupled enzyme counterscreen, NADH absorbance | inhibition, % at 4.8 µM | 1.2% of 360,000 active | AID 588335; in the data active = inhibition above about 30%
Mtb UGM inh: Mtb UDP-galactopyranose mutase inhibition; purified UGM, fluorescence polarization probe displacement; inhibition, % at 10 µM; 0.06% of 320,000 active; AID 504406; in the data active = inhibition above about 10%, passing the limit was not always enough
Target sequence (P9WIQ1 whole entry, looked up): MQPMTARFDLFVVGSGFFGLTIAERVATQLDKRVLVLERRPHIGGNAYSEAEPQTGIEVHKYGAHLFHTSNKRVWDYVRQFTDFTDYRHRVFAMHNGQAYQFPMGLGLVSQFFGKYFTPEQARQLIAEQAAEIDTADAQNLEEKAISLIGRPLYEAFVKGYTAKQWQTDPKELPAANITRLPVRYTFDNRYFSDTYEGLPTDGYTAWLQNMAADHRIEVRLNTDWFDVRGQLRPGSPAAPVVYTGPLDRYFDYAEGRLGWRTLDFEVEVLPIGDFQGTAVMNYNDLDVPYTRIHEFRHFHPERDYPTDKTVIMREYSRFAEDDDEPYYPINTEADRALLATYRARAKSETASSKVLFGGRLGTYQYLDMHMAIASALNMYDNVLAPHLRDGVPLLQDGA
FBA Mtb inh: Mtb fructose-bisphosphate aldolase inhibition | inhibition, % at 1 µM | 2.3% of 360,000 active | purified M. tuberculosis FBA, fluorescence read-out | P9WQA3; in the data active = inhibition above about 27%
Mtb betalactam: beta-lactam sensitization of Mtb H37Rv; M. tuberculosis H37Rv growth with meropenem, percent inhibition; inhibition, % at 25 µM; 0.27% of 330,000 active; call rule not given here;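 also: growth measured after seven days incubation then overnight dye step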
Each line names hits and unclear results; the compound was inactive in the other large screens. Most compounds without a hit are left out; they make up all but 3.7% or so of the library.

O=C(C[n+]1ccccn1)c1ccccc1	none
Cn1cccc1C(=O)OCC(=O)N1CCc2ccccc2C1	none (no result: Rv3671c protease, Mtb UGM inh, Mtb betalactam)
Cc1cccc(C)c1NC(=O)CNC(=O)CNC(=O)c1ccc2ccccc2c1	none (no result: Rv3671c protease, Mtb UGM inh, Mtb betalactam)
CNC(=S)N1N=C(c2cccs2)CC1c1ccc(OC)cc1 (configuration not stated)	GDH-TPI counter 47.9
COc1ccccc1-c1coc2c(CN3C(C)CCCC3C)c(O)ccc2c1=O (configuration not stated)	none
N=c1c(S(=O)(=O)c2ccc(Cl)cc2)cc2c(=O)n3ccccc3nc2n1CCN1CCOCC1	FBA Mtb inh active
Cc1cccc(NC(=O)CN2C(=O)N/C(=C/c3ccc(C)s3)C2=O)c1	FadD28 binding inconclusive
CCOc1ccccc1/C=C\c1nc(O)c([N+](=O)[O-])c(=O)[nH]1	GDH-TPI counter 37.4
NC(=O)c1cc2ccc(O)cc2oc1=NCc1ccccc1	FBA Mtb inh active (no result: Mtb UGM inh)
O=C1CCC/C=C\C[C@@H](CC(=O)N(CCO)Cc2ccccc2)C(=O)N[C@H](c2ccccc2)CO1	none
CC1CCC(NC(=O)c2cc(C3CC3)nn2-c2ccccc2)CC1 (configuration not stated)	FBA Mtb inh active
Nc1nc(-c2ccccc2)cn1N	none
N/C(=N\N=C\c1ccc(O)cc1O)N[N+](=O)[O-]	GDH-TPI counter 36
O=C(O)COc1ccccc1/C=N/NC(=O)c1cc(-c2ccc(F)cc2)nc2ccccc12	GDH-TPI counter 51
O=C1OC(c2ccc(Cl)cc2)=N/C1=C\N1CC2CC(C1)c1cccc(=O)n1C2 (configuration not stated)	GDH-TPI counter 59.7
COc1cccc(NC(=S)Nc2cccc3ccccc23)c1	none
CCOc1cccc(-c2c(C(=O)N/N=C/c3sccc3C)nnn2-c2nonc2N)c1	GDH-TPI counter 32.2
COc1ccc(Oc2c(C)oc3c(CN4CCOCC4)c(O)ccc3c2=O)cc1	none
Cc1cccc(C)c1NC(=S)N/N=C/c1ccc(C(=O)O)cc1	GDH-TPI counter 45.0
COc1ccc(C2CC(c3ccccc3)=NN2c2ccccc2)c(C(=O)O)c1OC (configuration not stated)	FBA Mtb inh 197
CC1(C(=O)Nc2ccccc2Br)CCN1C(=O)Cc1ccc(Cl)cc1Cl (configuration not stated)	none (no result: Rv3671c protease, Mtb UGM inh, Mtb betalactam)
CC(C)C(=O)N1N=C(c2ccc(NS(C)(=O)=O)cc2)CC1c1cccs1 (configuration not stated)	FBA Mtb inh active
CCn1c(SCC(=O)Nc2ccc(-c3nc4ccc(C)cc4s3)cc2)nnc1-c1ccccc1	none (no result: FadD28 binding, GDH-TPI counter, FBA Mtb inh)
O=C(c1cccc(Br)c1)c1nc2ccccc2[nH]c1=O	none (no result: Rv3671c protease, GDH-TPI counter, Mtb UGM inh, Mtb betalactam)
COCCNC(=O)C1(C)CCN(C(=O)c2ccc(F)c(C)c2)C1 (configuration not stated)	none (no result: Rv3671c protease, Mtb UGM inh, Mtb betalactam)
COC(=O)C1=C(C(=O)OC)C2c3ccccc3C1c1ccccc12	none (no result: Rv3671c protease, Mtb UGM inh, Mtb betalactam)
O=C(NCc1nnnn1-c1ccc(F)cc1)C(=O)c1c[nH]c2ccccc12	none (no result: Rv3671c protease, Mtb UGM inh, Mtb betalactam)
CS(=O)(=O)Nc1ccc(C2=NN(S(C)(=O)=O)C(c3ccccc3)C2)cc1 (configuration not stated)	FBA Mtb inh 132
COc1ccc(-c2nc3c(n2O)CCc2c-3no[n+]2[O-])cc1	GDH-TPI counter 41
Cc1noc(/C=C/N(C)C)c1S(=O)(=O)N1CCCC(C(=O)NC2CCCCC2C)C1 (configuration not stated)	FadD28 binding inconclusive, GDH-TPI counter 62
CC1(C)Cc2nc(NCCCO)c(C#N)cc2CO1	FBA Mtb inh 112
O=C1N/C(=N\S(=O)(=O)Cc2ccccc2)S/C1=C/c1cc([N+](=O)[O-])ccc1O	FadD28 binding 15.4, GDH-TPI counter 39.2
COc1ccc(/C=N\NC(=O)c2ccccc2F)cc1COc1ccc(F)cc1F	none
O=C(NNC(=O)c1ccc([N+](=O)[O-])cc1)c1ccc(NS(=O)(=O)c2cccs2)cc1	FadD28 binding 19
CCOc1ccc(NC(=O)C2C(C(=O)O)C3(Cl)C(Cl)=C(Cl)C2(Cl)C3(Cl)Cl)cc1 (configuration not stated)	FadD28 binding 21.4
CCCN(CCC)CCNC(=O)CCC(=O)Nc1ccc2nc(N3CCN(C)CC3)cc(C)c2c1	FBA Mtb inh active
Cc1ccc(/C=C2\SC(=S)N(c3c(C)n(C)n(-c4ccccc4)c3=O)C2=O)cc1	none
Cc1ccc([C@H]2C[C@H](n3cc(-c4ccc(F)cc4)nn3)[C@@H](O)CN2C(=O)C2CCCCC2)cc1	none (no result: Rv3671c protease, Mtb UGM inh, Mtb betalactam)
CC(=O)Oc1cccc2c1C(=O)c1c(OC(C)=O)cc(C(=O)O)cc1C2=O	none
N#CCOc1ccc2oc(-c3ccco3)cc(=O)c2c1	none (no result: FadD28 binding, GDH-TPI counter, FBA Mtb inh)
c1ccc(-c2ccc(-c3ccncn3)cc2)cc1	FBA Mtb inh 117
CN(C)CCCNc1nc(-c2ccccc2)nc2ccccc12	none
CCN(CC)Cc1c(O)ccc2c(=O)c(-c3ccc4c(c3)OCCO4)coc12	GDH-TPI counter 31
COc1ccc(-c2cc(C(=O)NCCCN3CCCC3=O)c3ccccc3n2)cc1	FBA Mtb inh 69
